BRCA1 expr up: activators of BRCA1 expression; MCF7-BRCA1-FFLuc reporter, luminescence, 48 h; response scale: scaled: vehicle 0%, 10 µM genistein 100%; Potency, µM (titrated, usually from 46.1 µM), usual class: activators; actives 1.1% (n = 380,000); further: nearly all actives have a fitted effect of over 80% in size
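Luminescence from a BRCA1-driven firefly luciferase in MCF7 cells was the read-out, taken 15 min after substrate addition following 48 h compound exposure at 37 °C. Data were normalized to a 10 microM genistein control and DMSO vehicle.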
Nrf2 activator: activators of Nrf2 (ARE) signaling. Potency, µM (series often up to 46.1 µM), most hits filed as activators. AREc32 ARE-luciferase reporter (MCF7-derived line), luminescence, 24 h. actives 0.31% (n = 410,000); further: nearly all actives have a fitted effect of over 65% in size
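ARE activation measured as luciferase luminescence (Steady-Glo, 30 min RT) in AREc32_Fluc cells after 24 hr compound exposure at 37 deg C, 5% CO2; cells seeded overnight at 1000/well in OPTI-MEM, 5% FBS.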
p53 reactivator: re-activators of mutant p53; Potency, µM (doses to about 92.2 µM), most hits filed as activators; H1299 p53-A138V BP100-luciferase reporter, luminescence, 24 h; AID 504706; actives 0.063% (n = 320,000); further: nearly all actives have a fitted effect of over 45% in size
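H1299 (p53-null), stable ts p53-A138V + BP100-Luc; 1000 cells/well, Opti-MEM/10% FBS; cpd 4 pt, 1:5; 24 h, 37 deg C, 5% CO2; detection reagent 10 min RT; luminescence.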
IL-2 act: activates IL-2 in a cell-based reporter assay; IL-2 activation reporter assay, cell-based qHTS; stimulated with anti-CD3/CD4/CD28 beads; in transgenic mouse T cells; activation, % (series mostly up to about 46 µM); actives 0.065% (n = 360,000); AID 652025; in the data active means activation above about 50%; inconclusive means mostly about 30% to 49%
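Using fluorescent plate cytometry, EGFP and DsRed are detected in transgenic mouse T cells stimulated 18 h at 37 degrees C with antibody-coated beads after 60 min compound pretreatment.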
Nrf2 inh: inhibitors of Nrf2 signaling; A549 ARE-Fluc reporter, luciferase luminescence, 18-24 h; Potency, µM (doses to about 46 µM), actives largely listed as inhibitors; actives 2.1% (n = 360,000); further: nearly all actives have a fitted effect of over 60% in size
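Nrf2 function is reported as luminescence of an ARE-controlled luciferase in A549 cells. Compounds were tested at several concentrations, and a CellTiter-Fluor read on the same wells flagged cytotoxicity.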
A549 tox-1: kills or reduces viability of A549 cells in Nrf2 counter-screen; A549 ARE-Fluc cells, CellTiter-Fluor viability, 18-24 h; Potency, µM (series often up to 46 µM), actives largely listed as inhibitors; actives 0.16% (n = 390,000)
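A549 ARE-Fluc cells in 5% FBS OPTI-MEM, 5000 cells/well, rested 2 h then exposed to compounds in concentration-response for 18-24 h at 37 °C. Viability by CellTiter-Fluor fluorescence (Ex 405/Em 525) after 30 min; luciferase luminescence (BugLite, 15 min, RT) read afterwards.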
FLuc counter 3: counter-screen for Nrf2 inhibitors: firefly luciferase enzyme inhibition; shares compounds with Nrf2 inh; purified firefly luciferase, luminescence inhibition; Potency, µM (series often up to 57.5 µM), actives largely listed as inhibitors; actives 4% (n = 1,400); AID 720522; further: nearly all actives have a fitted effect of over 65% in size
Target sequence (P08659 whole entry, looked up): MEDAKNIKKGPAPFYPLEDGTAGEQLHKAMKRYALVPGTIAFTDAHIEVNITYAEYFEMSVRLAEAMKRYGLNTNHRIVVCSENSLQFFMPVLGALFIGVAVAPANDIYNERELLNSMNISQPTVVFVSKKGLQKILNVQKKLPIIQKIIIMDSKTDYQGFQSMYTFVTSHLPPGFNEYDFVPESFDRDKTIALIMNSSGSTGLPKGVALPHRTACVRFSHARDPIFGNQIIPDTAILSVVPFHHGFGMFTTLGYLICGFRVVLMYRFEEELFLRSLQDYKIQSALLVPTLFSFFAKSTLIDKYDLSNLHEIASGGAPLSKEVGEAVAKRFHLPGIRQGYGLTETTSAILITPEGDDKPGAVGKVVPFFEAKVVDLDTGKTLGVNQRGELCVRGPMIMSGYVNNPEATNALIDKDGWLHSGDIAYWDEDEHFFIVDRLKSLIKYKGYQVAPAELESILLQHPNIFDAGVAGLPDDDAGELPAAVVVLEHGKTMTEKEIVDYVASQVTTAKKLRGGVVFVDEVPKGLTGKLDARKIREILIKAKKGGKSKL
A549 tox-2: toxic to A549 ARE-Fluc cells in Nrf2 counterscreen | Potency, µM (highest dose often 46.1 µM), hits mostly inhibitors | A549 ARE-Fluc cells, cytotoxicity counterscreen | actives 2% (n = 1,400) | shares compounds with Nrf2 inh;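 further: cells exposed to compounds for 18 to 24 hours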
Nrf2 ARE inh: confirmation of Nrf2 inhibitors in A549 ARE reporter cells; A549 ARE-firefly luciferase reporter, luminescence; actives 74% (n = 1,400); Potency, µM (series often up to 46.1 µM), most hits filed as inhibitors; shares compounds with Nrf2 inh; further: nearly all actives have a fitted effect of over 65% in size
Large screens that a line does not name were inactive (follow-up assays come after a bar, where shown). Sampled rows, rich in hits. Any-hit rate of the full collection: about 3.2%. Unless noted, the call rests on the fitted dose curve; in most records, active means well fitted curve in the direction sought with a large enough effect; inconclusive means small, poorly fitted or top-dose-only effect, or another doubt; inactive means no such curve, though single readings can be large; an effect the other way counts as inactive or inconclusive.

Cc1cc(NC(=O)c2cc(-c3cccc(Cl)c3)on2)nn1Cc1ccc(Cl)cc1	Nrf2 inh 2.6µM (no result: BRCA1 expr up, p53 reactivator, IL-2 act) | FLuc counter 3 inactive | A549 tox-2 inactive | Nrf2 ARE inh 21µM
CCCCCCC[n+]1ccc(-c2cc[n+](CCCCCCC)cc2)cc1	Nrf2 inh 2.6µM | FLuc counter 3 inactive | A549 tox-2 inactive | Nrf2 ARE inh 8.2µM
C=CC[C@@H](CC(=O)N(CCO)Cc1ccccc1)C(=O)NC[C@@H](OC(=O)[C@@H](CC=C)CC(=O)OC(C)(C)C)c1ccccc1	Nrf2 inh inconclusive
Cc1cc(-n2c(/C=C/c3cccs3)nc3ccccc3c2=O)ccc1Br	none (no result: BRCA1 expr up, p53 reactivator, IL-2 act, Nrf2 inh)
CCCCCCCC(=O)OCC(COC(=O)CCCCCCC)OC(=O)CCCCCCC	Nrf2 inh inconclusive
CN(Cc1ccccc1)C(=O)c1cccc(NC(=O)Cc2ccc([N+](=O)[O-])cc2)c1	Nrf2 inh inconclusive
CCOC(=O)c1ncn2c1CN(C)C(=O)c1cc(F)ccc1-2	Nrf2 inh 2.1µM | FLuc counter 3 inactive | A549 tox-2 inactive | Nrf2 ARE inh 7.3µM
Nc1ncnc2c1ccn2[C@@H]1O[C@H](CO)[C@@H](O)[C@H]1O	Nrf2 inh 3.7µM, A549 tox-1 inconclusive (no result: p53 reactivator) | FLuc counter 3 inactive | A549 tox-2 inconclusive | Nrf2 ARE inh 0.65µM
CCC(C(=O)Nc1ccccc1F)N1C(=O)CN=C(c2ccccc2)c2ccccc21 (stereo unspecified)	none (no result: BRCA1 expr up, p53 reactivator, IL-2 act)
CC(=O)c1cn(Cc2ccccc2C#N)c2ccccc12	Nrf2 inh 1µM, A549 tox-1 inconclusive | FLuc counter 3 inactive | A549 tox-2 inactive | Nrf2 ARE inh inactive
NC(=S)c1cn(C2OC(CO)C(O)C2O)c2ncnc(N)c12 (stereo unspecified)	Nrf2 inh inconclusive, A549 tox-1 inconclusive
C=C(C)CSc1nnc([C@@H](N)Cc2c[nH]c3ccccc23)o1	Nrf2 inh inconclusive
CC(=O)OC[C@]12CCC(C)=C[C@H]1O[C@@H]1[C@H](O)[C@@H](OC(C)=O)[C@@]2(C)[C@]12CO2	BRCA1 expr up inconclusive, p53 reactivator inconclusive, Nrf2 inh 0.018µM, A549 tox-1 inconclusive | FLuc counter 3 inactive | A549 tox-2 inactive | Nrf2 ARE inh 2.6µM
CCc1ccc(CNn2cnnc2SCC(=O)NC(C)(C)C)cc1	Nrf2 inh inconclusive
NNC(=O)c1nc[nH]c1C(=O)Nc1ccc(Cl)cc1C(=O)c1ccccc1	none
CCCCCCCCCCCCCCCC[n+]1ccccc1	Nrf2 inh 8.2µM, A549 tox-1 inconclusive (no result: p53 reactivator) | FLuc counter 3 inactive | A549 tox-2 inactive | Nrf2 ARE inh 8.2µM
CC(C)(C)OC(=O)NCc1ccc(CNC(=O)c2nc[nH]c2C(=O)NCc2ccc(CNC(=O)OC(C)(C)C)cc2)cc1	Nrf2 inh 6.5µM | FLuc counter 3 inactive | A549 tox-2 inactive | Nrf2 ARE inh 13µM
CC[C@@H](O)C[C@H]1CCC[C@@]2(C[C@@H]3OC(=O)/C=C/[C@@](C)(O)[C@@H](O)[C@H](C)[C@@H](O)[C@H](OC4CCC(N(C)C)C(C)O4)[C@@H](O)[C@](C)(O)CCCCC/C=C/[C@@H]4CC(C)(C)O[C@@]4(O)C[C@H](O2)[C@H]3C)O1 (stereo partly specified)	BRCA1 expr up inconclusive, Nrf2 inh 0.0058µM, A549 tox-1 inconclusive (no result: p53 reactivator) | FLuc counter 3 inactive | A549 tox-2 inconclusive | Nrf2 ARE inh 0.0073µM

Compound activity from PubChem BioAssay.
